Results filed as inconclusive are left out. Calls of active or inactive are those of the source. The call rests on the fitted dose curve; in most records, active means well fitted cell-killing curve with a large enough effect; inconclusive means small, poorly fitted or top-dose-only effect; inactive means flat fitted curve, though single readings scatter. Bridge positions count the residues as written; N and C are the ends. Square brackets hold non-standard residues; d marks the D form. Peptide text beside a SMILES is read from it. * marks the point of attachment. ξ: configuration not given here. Octanoyl(6-Me) = CCC(C)CCCCC(=O)*; ξThr(3R) = C[C@@H](O)C(N)C(=O)O; dDab = NCC[C@@H](N)C(=O)O; Dab = NCC[C@H](N)C(=O)O
Potency means the concentration at half of the fitted maximal effect.

The assay is described as follows: Quantitative highthroughput screen to assess conditional lethalithy of P12 Ichikawa cells grown in RPMI1640 with untreated serum (RPMI+s) (AID 1963881). Further: nearly all actives have a fitted effect of over 35% in size. The following applies: ATP luminescence, 48 h; Potency: viability; series mostly up to 45.8 µM; viability: at the top concentration. The text has this: Assay Provider: Jason Cantor Ph.D.
Department of Biochemistry
University of Wisconsin-Madison, Madison, WI, USA
Chemical screening studies have identified drug sensitivities across hundreds of cancer cell lines but most putative therapeutics fail to translate. Discovery and development of drug candidates in models that more accurately reflect nutrient levels in human blood is a major challenge. Here we performed high-throughput screens in conventional versus Human Plasma-Like Medium (HPLM) to identify compounds that were "missed" when screening using the artificial culture condition. Sets of conditional anticancer compounds spanned phases of clinical development and included non-oncology drugs were assessed. […] We also traced conditional phenotypes for several chemotherapeutics to availability of HPLM-specific metabolites and confirmed others for compounds whose reported targets are encoded by nonessential genes. Our findings establish generalizable strategies for exploiting conditional lethality in HPLM to reveal therapeutic candidates and mechanisms of action in cancer cells.
Described herein are the results of each viability screens against three cell lines: NOMO1 (an acute myeloid leukemia cell line); P12-Ichikawa (a T-cell acute lymphoblastic leukemia); and SEM (a B-cell ALL). Each assay was screened using 3 different cell culture media: homemade human plasma-Like medium with 10% dialyzed fetal bovine serum (HPLM+ds); RPMI1640 with 10% untreated FBS and 5mM glucose (RPMI+s); and RPMI1640 with 10% dialyzed fetal bovine serum and 5 mM glucose (RPMI+ds).
PROTOCOL TABLE (as described by Inglese J, Shamu CE and Guy RK. 2007)
SEQUENCE No. (e.g., 1, 2, 3, etc.); […] (e.g., Cells, Incubation, Reagent, etc.); VALUE and DESCRIPTION.
1; Cells; 5 uL; white, solid bottom 1536-well Greiner assay plate.
2; Compounds; 23 nL; Kalypsis pin tool (Wako USA) equipped with a 1536-well pin head to transfer to the assay plates.
3; Incubation; 48 hours; 37C incubation.
4; Reagent; 3 uL; CellTiter Glo (Promega).
5; Incubation; 5 min, room temperature
6; Detection; Luminescence, Viewlux PerkinElmer.
NOTES (numbers refer to Sequence numbers above)
1. Briefly, 5 ul of cell reagent was dispensed using a Multidrop Combi Dispenser. The NOMO1 and SEM cells were plated at 500 cells/well and the P12-Ichikawa line at 1000 cells/well.
2. After seeding the cells, 23 nL of MIPE 4.1 library compounds (in DMSO) were added to each plate using a Kalypsys 1536 Pintool dispenser. Bortezomib at final concentration of […] and DMSO were added to each plate as positive and negative controls respectively. For each screen, MIPE 4.1 compounds were added over an eleven-point concentration range […] in 3-fold dilutions.
3. Each plate was covered with a stainless steel gasketed lid to prevent evaporation and incubated for 48 hour at 37C, 95% relative humidity, and 5% CO2.
4-5. Three microliter CellTilter-GloTM luminescent substrate mix (Promega) reagent was added to the assay plate and incubated at room temperature for 5 min.
6. The luminescence signal was measured using a ViewLux (PerkinElmer) multiplate reader with a 2 second exposure time per plate. Data for each compound were normalized as percent viability such that measurements for DMSO and the empty well controls in each plate were defined as 100% and 0%, respectively.
Consider `CC(C)N1[N]C(=C2C=c3cc(O)ccc3=N2)c2c(N)ncnc21`, for which the Potency was 4.18 µM (active).

Consider `Cn1cc(-c2cnn3c(N)c(Br)c([C@H]4CCCNC4)nc23)cn1`, for which the Potency is 2.64 µM (active). As to `Cc1cn([C@@H]2C[C@@H](O)[C@H](CO)O2)c(=O)[nH]c1=O`, the Potency was 26.4 µM (active). What is called viability is a read-out of living cells in per cent, often relative to untreated cells. Regarding `CC1(C)[C@H](C(=O)O)N2C(=O)C[C@H]2S1(=O)=O`, the “viability” value is 107% (inactive).

For `C[C@H](CCC(=O)O)[C@H]1CCC2C3C[C@H](O)[C@@H]4C[C@H](O)CC[C@]4(C)C3CC[C@@]21C` (stereo not given in full), the “viability” value is 101% (inactive).

Turning to `CN1CC[C@@H](c2c(O)cc(O)c3c(=O)cc(-c4ccccc4Cl)oc23)[C@@H](O)C1`, the Potency was 0.662 µM (active). `O=C(NC[C@H](O)CN1CCc2ccccc2C1)c1cc(NC2COC2)ncn1`: the “viability” value was 79.5% (inactive). In the case of `CON=C(C(=O)N[C@@H]1C(=O)N2C(C(=O)O)=C(CSC(=O)c3ccco3)CS[C@H]12)c1csc(N)n1`, the “viability” value was 94.2% (inactive). With `CN1CCN(CCCN2c3ccccc3Sc3ccc(Cl)cc32)CC1`, the Potency is 8.33 µM (active). For `Fc1ccc(C(c2ccc(F)cc2)N2CCN(CC=Cc3ccccc3)CC2)cc1`, the “viability” value is 101% (inactive). Same read-out and setting: the result for `O=c1cc(-c2ccc(O)cc2)oc2cc(O)cc(O)c12` reads 97.9% (inactive).

Consider `CCOC(=O)[C@@H](N)CCC(=O)N[C@@H](CSCc1ccccc1)C(=O)N[C@@H](C(=O)OCC)c1ccccc1`, for which the “viability” value was 87% (inactive). Regarding `Cc1ccc(C(=O)Nc2ccc(Oc3cc4cnn(C)c4cc3-c3cn[nH]c3)c(F)c2)c(=O)n1-c1ccc(F)cc1`, the Potency is 6.6 µM (active). On to `O=C1NC(=O)[C@@H](c2cn3c4c(cccc24)CCC3)[C@H]1c1c[nH]c2ccccc12`, for which the Potency is 1.32 µM (active). With `O=C(C=Cc1ccc(O)cc1)c1ccc(O)cc1O`, the Potency was 16.6 µM (active). Regarding `CC=CC(=O)N(CC)c1ccccc1C`, the “viability” value was 86.1% (inactive). `CO[C@H]1C=CO[C@@]2(C)Oc3c(C)c(O)c4c(O)c(c5c(c4c3C2=O)NC2(CCN(CC(C)C)CC2)N=5)=NC(=O)C(C)=CC=C[C@H](C)[C@H](O)[C@@H](C)[C@@H](O)[C@@H](C)[C@H](OC(C)=O)[C@H]1C`: the “viability” value was 96.3% (inactive). As to `COc1ncc(-c2ccc3nccc(-c4ccnnc4)c3c2)cc1NS(=O)(=O)c1ccc(F)cc1F`, the Potency is 0.743 µM (active). With `CNCCCC12CCC(c3ccccc31)c1ccccc12`, the Potency is 18.7 µM (active). For `CCC(C)CCCCC(=O)N[C@@H](CCN)C(=O)NC(C(=O)N[C@H](CCN)C(=O)N[C@@H]1CCNC(=O)C([C@@H](C)O)NC(=O)[C@@H](CCN)NC(=O)[C@@H](CCN)NC(=O)[C@@H](CC(C)C)NC(=O)[C@H](Cc2ccccc2)NC(=O)[C@H](CCN)NC1=O)[C@@H](C)O` (stereo partly drawn) ({Octanoyl(6-Me)}-[Dab][ξThr(3R)][dDab][dDab][Dab]F[dL][dDab][dDab][ξThr(3R)]; lactam 4-C), the “viability” value was 106% (inactive). Still for that read-out and setting: the same measure for `CCCCCCCc1ccc(CCc2cccc(O)c2C(=O)O)cc1`: 91.4% (inactive).

`CC(C)(C(=O)NCC(F)(F)C(F)(F)F)C(=O)N[C@@H]1C(=O)Nc2ccccc2-c2ccccc21`: the Potency was 2.96 µM (active). With `c1ccc2c(Oc3nc(Nc4ccc(N5CCOCC5)cc4)c4ncn(C5CCCCC5)c4n3)cccc2c1`, the “viability” value is 98.2% (inactive). In the case of `c1cnc2cc3c(cc2n1)C1CNCC3C1`, the “viability” value was 101% (inactive). For `Cc1ncc(-c2ccnc(Nc3ccc(S(C)(=O)=O)cc3)n2)n1C(C)C`, the Potency was 13.2 µM (active). The same measure, in the same setting: the result for `Cc1cnc(Nc2ccc(CN3CCOCC3)cc2)nc1Nc1cccc(S(=O)(=O)NC(C)(C)C)c1` reads 4.18 µM (active); that for `CC(C)C[C@H](NC(=O)[C@H](Cc1ccccc1)NC(=O)c1cnccn1)B(O)O`, 0.0372 µM (active); that for `CS(=O)c1ccc(-c2nc(-c3ccc(F)cc3)c(-c3ccncc3)[nH]2)cc1` (stereo not given), 7.62 µM (active). For the compound `Cn1cc(CNCC2CCN(c3ncc(C(=O)NO)cn3)CC2)c2ccccc21`, the Potency is 0.235 µM (active). As to `CN[C@@H](C)C(=O)N[C@H]1CCCC[C@H]2CC[C@@H](C(=O)N[C@@H](c3ccccc3)c3cn(CCCCc4ccc(CCCCn5cc([C@@H](NC(=O)[C@@H]6CC[C@@H]7CCCC[C@H](NC(=O)[C@H](C)NC)C(=O)N76)c6ccccc6)nn5)cc4)nn3)N2C1=O`, the “viability” value was 72.9% (inactive).

On to `Cc1ccc(O)c(C(CCN(C(C)C)C(C)C)c2ccccc2)c1` (stereo not given), for which the “viability” value is 103% (inactive). Turning to `Cc1cccc(-c2nn(C(=S)Nc3ccccc3)cc2-c2ccnc3ccccc23)n1`, the “viability” value was 79.6% (inactive). Take `Clc1cccc(-c2nnnn2Cc2cccnc2)c1Cl`: the Potency is 1.32 µM (active). On to `COc1ccc(-c2nc(N3CCOCC3)c3sc(CN(C)c4ncc(C(=O)NO)cn4)cc3n2)cn1`, for which the Potency was 0.0187 µM (active).

Turning to `CCN(CC)CCn1c(=O)c(Cc2ccc(OC)cc2)nc2ccccc21`, the “viability” value is 102% (inactive). Turning to `CCC[C@H](Nc1nc(-c2ccc(NC(=O)NCC)c(OC)c2)ncc1C)c1cccnc1`, the Potency was 0.0418 µM (active). Take `COc1cc([C@H]2Oc3cc([C@H]4Oc5cc(O)cc(O)c5C(=O)[C@H]4O)ccc3O[C@H]2CO)ccc1O`: the “viability” value was 91.6% (inactive). In the case of `Cn1cnc2c(F)c(Nc3ccc(Br)cc3Cl)c(C(=O)NOCCO)cc21`, the Potency is 0.662 µM (active). For the compound `C[C@@H](NC(=O)c1ncnc(N)c1Cl)c1ncc(C(=O)Nc2cc(C(F)(F)F)c(Cl)cn2)s1`, the “viability” value is 82.2% (inactive). For `Cc1cc(C(=O)NOCCO)c(Nc2ccc(I)cc2F)n(C)c1=O`, the “viability” value was 74.4% (inactive).

The record behind these values is PubChem BioAssay (NCATS).
